Our source for the PBM binding z-score values is the supplement of paper PMC6555819.

Test in all cases: PBM binding z-score (relative to random genomic background probes); higher = stronger binding; sequences stand for … in GC…GCGATTGACAGCGTAGAATGAAGG
The subject of assay [1] is RARb homodimer (NR concentration 270 nM). A digest of the protocol:
(§1)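 Regression normalization was applied to scanned fluorescence from custom Agilent 4×180K protein-binding microarrays. Before scanning, arrays were incubated 1 h with ligand-free nuclear receptor dimers, and binding was detected with antibodies against each partner (one per run). Binding z-scores use the random background probes as reference.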

Assay [2] concerns RARg:RXRa (NR concentration 270 nM, RXRa partner concentration 90 nM). Put shortly: as §1
Assay [3] relates to RARg homodimer (NR concentration 270 nM). A digest of the protocol: as §1
The subject of assay [4] is RXRa DBDmut IVT, anti-RXR (DBD mutation: RXRa K156A/R161A, NR concentration 90 nM). A digest of the protocol:
as §1

Assay [5] deals with RXRa homodimer (NR concentration 180 nM). Put shortly:
as §1

Assay [6] deals with THRa:RXRa (NR concentration 90 nM, RXRa partner concentration 90 nM). A digest of the protocol:
as §1

For assay [7], the system named is THRa homodimer (NR concentration 90 nM). A digest of the protocol: as §1
The subject of assay [8] is VDR homodimer (NR concentration 270 nM). A digest of the protocol: as §1

For the sequence TAGCCTAGGTCAGATCGGGCCATTATACGCTATA, the PBM binding z-score is 2.15 in assay [1]; 2.48 in assay [2]; 3.68 in assay [3]; -0.0922 in assay [4]; 1.36 in assay [5]; 4.25 in assay [6]. The PBM binding z-score was 0.543 in assay [7] and -0.154 in assay [8].

TCGAGTAGGTTAGGGGCATTCGGAATGGCGTCGA: the PBM binding z-score in assay [1] is 0.742; in assay [2] it was 0.5; in assay [3], -0.0301; in assay [4] it was 0.0579; in assay [5], 0.52; in assay [6], 0.777. Moreover, the PBM binding z-score in assay [7] came to 0.132; in assay [8] it was 0.956.

Regarding CCTCGGAGGACAGAAGGTCAGAGCTGTCCGCTTT, the PBM binding z-score in assay [1] was 3.43; in assay [2], 3.39; in assay [3], 2.55; in assay [4] it was 0.0371; in assay [5], 1.89; in assay [6], 2.22. For the same sequence, the results for the PBM binding z-score in assay [7] and in assay [8] were -0.0461 and -0.131, respectively.

Consider AGAATGAGGTTATTAAGATCTGGGAATTGCGGTC, for which the PBM binding z-score was found to be 0.732 in assay [1]; 1.04 in assay [2]; 0.692 in assay [3]; 2.16 in assay [4]; 1.77 in assay [5]; 1.99 in assay [6]. Besides, the PBM binding z-score was 0.599 in assay [7] and 0.954 in assay [8].

CCTTACGGGTCACTCCAGGTTATAGGATCGGAGT: the PBM binding z-score in assay [1] worked out at 3.21; in assay [2] it was 4.55; in assay [3], 4.56; in assay [4] it was 1.45; in assay [5], 4.79; in assay [6] it was 4.95. Also, the PBM binding z-score in assay [7] came out at 0.641; in assay [8], 1.51.

As for TATACAGGCTCAAAGGCCAGAGTACGAATGTCGA, the PBM binding z-score in assay [1] is 0.737; in assay [2] it was 0.637; in assay [3], 0.897; in assay [4] it was -0.662; in assay [5] it was 0.521; in assay [6], -0.176. The PBM binding z-score is -0.638 in assay [7] and 0.383 in assay [8].

For the sequence ACAGACAGGTGAGTGACGGTAACTCAGCTGGACG, the PBM binding z-score in assay [1] is -0.222; in assay [2], 0.269; in assay [3], 0.362; in assay [4] it was -0.203; in assay [5] it was 0.416; in assay [6], -0.128. Besides, the PBM binding z-score in assay [7] is -0.727; in assay [8] it was -0.577.

Consider CCTACTGGGCCATTCAGAGGTCATTCATCATATG, for which the PBM binding z-score worked out at 4.11 in assay [1]; 4.47 in assay [2]; 2.94 in assay [3]; 0.971 in assay [4]; 3.37 in assay [5]; 3.14 in assay [6]. The PBM binding z-score in assay [7] amounted to 1.51; in assay [8] it was 3.85.

For the sequence TCATATAGGTAAATGCTTGGTGAAAGTCCGATCT, the PBM binding z-score in assay [1] stood at 0.222; in assay [2], 0.052; in assay [3], 0.0294; in assay [4], 1.52; in assay [5], 0.692; in assay [6], 0.0324. Moreover, the PBM binding z-score in assay [7] worked out at 0.34; in assay [8], 0.414.

Regarding GCTAATTGGTCAGTAAAAGGTCACACACCGGTCG, the PBM binding z-score in assay [1] worked out at 5.34; in assay [2], 5.37; in assay [3], 4.52; in assay [4], 0.816; in assay [5], 5.27; in assay [6] it was 3.88. The PBM binding z-score in assay [7] was 2.1; in assay [8] it was 2.14.

As to TAGCCTAGGTCATGGGCCAGAATACCACGCGAAC, the PBM binding z-score worked out at 2.86 in assay [1]; 4.27 in assay [2]; 4.29 in assay [3]; 0.064 in assay [4]; 3.81 in assay [5]; 2.89 in assay [6]. The PBM binding z-score was 1.07 in assay [7] and -0.109 in assay [8].

Regarding TCCTATAGGTAATACAGGTGAAAGTCGGCATCTA, the PBM binding z-score stood at 0.461 in assay [1]; 0.471 in assay [2]; 0.243 in assay [3]; 1.05 in assay [4]; 0.757 in assay [5]; 0.883 in assay [6]. The PBM binding z-score in assay [7] is 0.298; in assay [8], -0.333.

For ACTTTTAGTTGAGACGAGGGCAACCGATAGGTTG, the PBM binding z-score is 1.35 in assay [1]; 0.942 in assay [2]; 1.03 in assay [3]; 0.926 in assay [4]; 0.7 in assay [5]; 2.53 in assay [6]. For the same sequence, the PBM binding z-score in assay [7] amounted to 0.433; in assay [8], 1.02.

Turning to CATACAGGGTTAGCTAGGCCAGAGTAGGGACGGC, the PBM binding z-score in assay [1] is 0.276; in assay [2], 0.782; in assay [3], 0.633; in assay [4], -0.487; in assay [5], 0.914; in assay [6], 0.66. The PBM binding z-score is -0.483 in assay [7] and -0.636 in assay [8].

With ATCAAAAGGTCGACGAGGTGAGTATACACCGTTT, the PBM binding z-score in assay [1] was 3.3; in assay [2], 4.4; in assay [3], 4.08; in assay [4] it was 1.52; in assay [5] it was 4.69; in assay [6] it was 3.9. The PBM binding z-score came out at 1.05 in assay [7] and 0.947 in assay [8].

On to ATCTCTAAGTAAGACTCAGTTCAGTGAAGAACGC, for which the PBM binding z-score in assay [1] is 0.513; in assay [2] it was 0.345; in assay [3], 0.42; in assay [4], 0.804; in assay [5], -0.0426; in assay [6], 0.401. The PBM binding z-score in assay [7] is 0.351; in assay [8] it was 1.57.

For the sequence CGAACTAGGTCAAGGTCAAAGTCGGTTTGTGCCA, the PBM binding z-score stood at 4.96 in assay [1]; 5.97 in assay [2]; 6.77 in assay [3]; 3.12 in assay [4]; 5.78 in assay [5]; 4.11 in assay [6]. In addition, the figures for the PBM binding z-score in assay [7] and in assay [8] were 3.7 and 4.23, respectively.

Consider CAAACTAGGACACGAAAGGTCAAAGTCGAATGAC, for which the PBM binding z-score in assay [1] is 4.86; in assay [2], 5.9; in assay [3], 5.66; in assay [4], 1.45; in assay [5] it was 6.74; in assay [6], 4.08. Further, the PBM binding z-score in assay [7] was determined as 1.94; in assay [8] it was 2.91.
